Laboratory results taken from PubChem BioAssay (NCATS).
Results filed as inconclusive are left out. A number with no mark means an inactive call. The source made the active and inactive calls. Calls come from the whole dose curve; as a rule, active = well fitted inhibition curve with a large enough effect; inconclusive = small, poorly fitted or top-dose-only effect; inactive = flat fitted curve, though single readings scatter.

Assay: P-glycoprotein substrates identified in KB-8-5-11 adenocarcinoma cell line, qHTS therapeutic library screen (AID 1346987); note: nearly all actives have a fitted effect of over 65% in size
Conditions: KB-8-5-11 (P-gp overexpressing) viability, CellTiter-Glo, 72 h; series mostly up to 44.5 µM; activity change, negative = cytotoxicity: at the top concentration
Source text: The ATP-binding cassette transporters P-glycoprotein (P-gp) is known to limit brain penetration of many chemotherapy drugs. […] As such, we developed a high-throughput screen (HTS) to identify substrates of P-gp from a series of chemical libraries including the National Center for Advancing Translational Sciences Pharmaceutical Collection NPC, 2,816 compounds), testing a total of 10,804 compounds, most of which have known mechanisms of action. We used the CellTiter-Glo viability assay to test library compounds against the parental KB-3-1 human cervical adenocarcinoma cell line and the colchicine-selected sub-line KB-8-5-11 that over-expresses P-gp. KB-8-5-11 cells were also tested in the presence of a P-gp inhibitor (tariquidar) to assess reversability of transporter-mediated resistance. Of the tested compounds, a total of 90 P-gp substrates were identified including 55 newly identified P-gp substrates. Substrates were confirmed using an orthogonal killing assay against HEK-293 cells transfected with P-gp. As exemplars, we confirmed that […] (cyclin-dependent kinase inhibitor); AT9283, (Janus kinase 2/3 inhibitor); ispinesib (kinesin spindle protein inhibitor); gedatolisib (PKI-587, phosphoinositide 3-kinase/mammalian target of rampamycin inhibitor); GSK-690693 (AKT inhibitor); and KW-2478 (heat shock protein 90 inhibitor) were substrates , and direct ATPase stimulation was assessed. ABCG2 was also found to confer high levels of resistance to AT9283, GSK-690693 and gedatolisib, while ispinesib, AT7519 and KW-2478 were weaker substrates.
The HeLa derivative cell line, KB-3-1, and its colchicine-selected, P-gp-overexpressing subline, KB-8-5-11 were maintained in DMEM with 10% FCS and Pen/Strep with glutamine at 37 degree C in 5% CO2. For KB-8-5-11 cells, colchicine was added to the medium at a concentration of 100 ng/mL. HEK-293 cells transfected with empty vector (pcDNA) or vector containing human ABCB1 (MDR-19) or ABCG2 (R-5) have been described previously (Robey, Lin, Qiu, Chan & Bates, 2011) and were maintained in EMEM supplemented with 10% FCS, Pen/Strep and glutamine with 2 mg/ml G418 to select for the expression of the transporter. Cultures were confirmed to be free of mycoplasma infection using the MycoAlert Mycoplasma Detection Kit (Lonza, Walkersville, MD). For the screen, assay medium was identical to culture medium except for KB-8-5-11 where colchicine was excluded from the medium.
All cell lines were plated into 1536-well plates at 500 cells/well in 5 uL media. Compounds were then pinned in dose-response using a 1536-head pin tool (Kalypsis, San Diego, CA) and plates were incubated at 37 degree C in 5% CO2 for an additional 72 h. CellTiter-Glo reagent (Promega) was dispensed into the wells, incubated for 5 min and luminescence was read on a ViewLux instrument (Perkin-Elmer). Cytotoxic compounds were defined as those that yielded a curve class of -1.1, -1.2, -2.1, -2.2, -2.3, or -2.4, a maximum response of >50% and an AC50 of < 10 uM. Cherry-picked hits from screening analysis were tested with both the KB pair of cell lines, and the pcDNA (empty vector control) and MDR-19 (P-gp overexpressing) pair were tested, in the absence and presence of tariquidar.
% is set by controls: 0 for no effect and ±100 for the full control effect; potency is the fitted concentration of half-maximal effect.

Row | SMILES | activity change, negative = cytotoxicity [%] | Potency | outcome
1 | CC1=CC(=O)C(C(C)C)=CC1=O | 2.06 | – | –
2 | COc1cc(OC)cc(N(CCNC(C)C)c2ccc3ncc(-c4cnn(C)c4)nc3c2)c1 | – | 18.4 µM (active) | –
3 | O=C(O)c1ccc2c3c1cccc3c(=O)n1c3ccccc3nc21 | 2.56 | – | –
4 | Nc1ncnc2c1nc(Cl)n2C1O[C@H](CO)[C@@H](O)[C@H]1O (stereo not given in full) | – | 1.84 µM (active) | –
5 | O=C(Nc1cc(Oc2cc(F)c(NC(=O)C3(C(=O)Nc4ccc(F)cc4)CC3)cc2F)ccn1)C1CC1 | – | 4.61 µM (active) | –
6 | CN[C@H]1CCN(C(=O)c2ccc(Nc3ncc(F)c(-c4cnc(C)n4C(C)C)n3)cc2)C1 | – | 6.51 µM (active) | –
7 | O=C(O)c1c[nH]c2c(ccc3ccccc32)c1=O | -5.41 | – | –
8 | CCS(=O)(=O)N(Cc1cccnc1)c1cccc(-c2ccc(C#N)cc2)c1 | – | 23.1 µM (active) | –
9 | COc1cc(/C=C(\C#N)C(N)=O)cc(CSc2nc3ccccc3s2)c1O | – | – | inactive
10 | Cc1[nH]c(/C=C2\C(=O)Nc3ccccc32)c(C)c1CCC(=O)O | -11.9 | – | –
11 | CC(C)(C)n1nc(-c2cccc3ccccc23)c2c(N)ncnc21 | -25.5 | – | –
12 | O=C(/C=C/c1cccnc1)c1ccncc1 | -10.2 | – | –
13 | COc1ccc(C(=O)Nc2sc3c(c2C(N)=O)CCCC3)cc1OC | -3.34 | – | –
14 | O=C1/C(=C/c2ccc(O)c(O)c2)Oc2ccccc21 | -29.2 | – | –
15 | COCCNCc1ccc(-c2cc3nccc(Oc4ccc(NC(=S)NC(=O)Cc5ccc(F)cc5)cc4F)c3s2)nc1 | – | 16.4 µM (active) | –
16 | CCOC(=O)c1c2c3c(cccc3[nH]c1=O)C(=O)c1ccccc1-2 | 0.484 | – | –
17 | COc1ccc(-c2cc(C(O)C3CCCCN3)c3ccccc3n2)cc1 (stereo not given) | – | 20.6 µM (active) | –
18 | CC(C)N(CCCNC(=O)Nc1ccc(C(C)(C)C)cc1)C[C@H]1O[C@@H](n2cc(Br)c3c(N)ncnc32)[C@H](O)[C@@H]1O | -7.85 | – | –
19 | BrC1C(Br)C(Br)C(Br)C(Br)C1Br (stereo not given) | -2.71 | – | –
20 | O=C(Nc1ccc(F)cc1)N1CCc2ccccc2C1c1ccc(C(F)(F)F)cc1 (stereo not given) | – | 20.6 µM (active) | –

Row | SMILES | activity change, negative = cytotoxicity [%] | Potency | outcome
21 | CSC(Cc1ccc(Cl)cc1)C(=O)Nc1ccc(Cl)cc1C(=O)O (stereo not given) | -7.77 | – | –
22 | C#C[C@]1(OC(C)=O)CC[C@H]2[C@@H]3CCC4=CC(=O)CC[C@@H]4[C@H]3CC[C@@]21C | – | 3.66 µM (active) | –
23 | C[C@@]1(F)[C@H](O)[C@@H](CO)O[C@H]1n1ccc(N)nc1=O | 1.05 | – | –
24 | COC1(c2sc3c(N4CCOCC4)nc(-c4cnc(N)nc4)nc3c2C)COC1 | – | 0.184 µM (active) | –
25 | COc1ccc(-c2oc3ncnc(N)c3c2-c2ccc(NC(=O)Nc3cc(C(F)(F)F)ccc3F)cc2)cc1 | – | 5.8 µM (active) | –
26 | CC1CCN(c2cc(NC(=O)c3ccccc3)ncn2)CC1 | – | 16.4 µM (active) | –
27 | O=C1c2ccccc2-c2c(NCCc3ccccc3)c(=O)[nH]c3cccc1c23 | – | 1.16 µM (active) | –
28 | CN(C)CCOc1ccc(-c2nc(-c3ccc4c(c3)CC/C4=N/O)c(-c3ccncc3)[nH]2)cc1 | – | – | inactive
29 | CC[C@]1(O)C[C@H]2CN(CCC3C(=Nc4ccccc43)[C@@](C(=O)OC)(c3cc4c(cc3OC)N(C)[C@H]3[C@@](O)(C(N)=O)[C@H](O)[C@]5(CC)C=CCN6CC[C@]43[C@@H]65)C2)C1 (stereo not given in full) | – | 3.66 µM (active) | –
30 | C=C(C)C(=O)O[C@H]1[C@H]2C(=C)C(=O)O[C@@H]2C[C@@H](C)/C=C\C(=O)[C@](C)(O)[C@@H]1OC(C)=O | – | 2.82 µM (active) | –
31 | C=C1[C@@H](C2=CC(=O)OC2)CC[C@@]2(O)[C@@H]1CC1[C@H]2CC[C@@H]2C[C@@H](O[C@H]3O[C@@H](C)[C@@H](O[C@@H]4O[C@H](CO[C@@H]5O[C@H](CO)[C@@H](O)[C@H](O)[C@H]5O)[C@@H](O)[C@H](O)[C@H]4O)[C@H](OC)[C@H]3O)CC[C@]12C (stereo not given in full) | – | 3.48 µM (active) | –
32 | CC(C)COc1ccc(CNC(=O)N(Cc2ccc(F)cc2)C2CCN(C)CC2)cc1 | – | 16.4 µM (active) | –
33 | C=CCN(/C=C1\C(=O)OC(COC)C2(C)C1=C(O)C(=O)C1=C2C(OC(C)=O)CC2(C)C(=O)CCC12)CC=C (stereo not given) | -19 | – | –
34 | NCCNCCN | -18.3 | – | –
35 | CN(C)Cc1cccc(N=C(c2ccccc2)c2c(O)[nH]c3cc(C(N)=O)ccc23)c1 | -0.44 | – | –
36 | C=CC(=O)c1ccc2ccccc2c1 | 4.2 | – | –
37 | CN(C)CC(=O)N1CCC[C@@H](n2nc(-c3ccc(Oc4ccccc4)cc3)c3c(N)ncnc32)C1 | – | 20.6 µM (active) | –
38 | C[C@@H](Oc1cc(-n2cnc3ccc(OC4CCN(C)CC4)cc32)sc1C(N)=O)c1ccccc1Cl | – | 0.461 µM (active) | –
39 | O=[N+]([O-])c1ccc(-[n+]2nc(-c3ccccc3)nn2-c2ccc(I)cc2)cc1 | – | 18.4 µM (active) | –
40 | CC(C)CN(CC(=O)N(CCCN1CCCC1=O)CC(N)=O)C(=O)CNCCc1ccccc1F | – | – | inactive
